Test results published in PubChem BioAssay (EPA / NIEHS).
Calls of active or inactive are those of the source. How the source made its calls: active means hit-call score of the fitted dose curve at least 0.9, where 1 is the maximum; inconclusive means response in the unintended direction; inactive means score below 0.9.

Assay: Tanguay_ZF_120hpf_MORT_legacy: (Legacy) Oregon State University Tanguay Lab 120 Hour Post-fertilization zebrafish Assay for Mortality (AID 2283633);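 on AC50: fitted as increase in binary mortality versus DMSO negative control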
Method in brief: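 Static waterborne exposure from 6 to 120 hpf at 28C of single dechorionated wild-type (5D) embryos per well, 0.64% DMSO final. Death recorded present/absent by brightfield at 24 and 120 hpf.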

SMILES | outcome | AC50
CN1CCN(c2ccccc2/C=C2\SCCN(c3ccc(Cl)c(Cl)c3)C2=O)CC1 | inactive | 
Oc1cccc(O)c1 | inactive | 
Oc1cc2ccccc2c2ccccc12 |  | 14 µM (active)
CC#C[C@]1(O)CC[C@H]2[C@@H]3CCC4=CC(=O)CCC4=C3[C@@H](c3ccc(N(C)C)cc3)C[C@@]21C | inactive | 
CCCCCCCC(=O)O | inactive | 
NC(=O)N1C(=O)C(C(=O)c2cc(Cl)cs2)c2cc(F)c(Cl)cc21 (stereo not drawn) |  | 1.44 µM (active)
COCC(C)O (stereo not drawn) | inactive | 
CC1=C(/C=C/C(C)=C/C=C/C(C)=C/C(=O)O)C(C)(C)CCC1 |  | 1.54 µM (active)
O=C(O)Cc1cc(I)c(Oc2cc(I)c(O)c(I)c2)c(I)c1 |  | 8.91 µM (active)
COc1ccc([N+](=O)[O-])cc1N | inactive | 
NC(=O)N(O)[C@@H]1C=C[C@H](Oc2cccc(Oc3ccc(F)cc3)c2)C1 | inactive | 
OC1CCC(C2CCCCC2)CC1 (stereo not drawn) | inactive | 
CC(C)(C)CC(C)(C)c1ccc(O)c(-n2nc3ccccc3n2)c1 | inactive | 
CC(C)(C)c1ccc(O)c(C(C)(C)C)c1 | inactive | 
c1ccc2c(c1)Cc1ccccc1-2 | inactive | 
COC(=O)CCCCC(=O)OC | inactive | 
CCCCCCCCC(=O)O | inactive | 
c1ccc2cc3c(ccc4ccccc43)cc2c1 | inactive | 
O=c1c(-c2ccc(O)cc2)coc2cc(O)ccc12 | inactive | 
Nc1cccc2c(N)cccc12 | inactive | 
CCCOC(=O)c1ccc(O)cc1 | inactive | 
CC[C@H](c1ccc(O)cc1)[C@@H](CC)c1ccc(O)cc1 | inactive | 
CC(C)(C)c1cc(C(C)(C)C)c(O)c(C(C)(C)C)c1 | inactive | 
